Results reported in PubChem BioAssay AID1159580 (chemical genetic matrix, 2015).
Several values for one entry are separate records, joined by “and”; a condition that tells them apart may be missing. Equal values may be shown once. Screen size: about 5,500 compounds; about 2,000 (36%) were called active. Roughly 18% stayed inconclusive and do not appear here. Cut-off read from the data, not from the text of the source: active = normalized growth mostly below about 0.91 (no sharp cut-off); inconclusive = no clear call, values can overlap the other calls; inactive = mostly above about 0.92. This is one part of the list.

Test: chemical genetic growth profiling, strain panel (AID 1159580);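 note: tested at 20 µM; growth read once vehicle control cultures reached saturation at 30 °C; 1 = growth at the plate median or of vehicle wells; lower values mean less growth of the strain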
Conditions: S. cerevisiae deletion strains, growth OD

Measured: normalized growth

O=C(/C=C/C=C/c1ccc2c(c1)OCO2)N1CCCCC1
inactive: locus YAL013W, strain DEP1, stronger effect = lower value 0.962 | locus YAL021C, strain ccr4, stronger effect = lower value 0.965 | locus YAL030W, strain snc1, stronger effect = lower value 0.959 | locus YBL061C, strain skt5, stronger effect = lower value 0.949 | locus YBR021W, strain FUR4, stronger effect = lower value 0.893 | locus YBR023C, strain chs3, stronger effect = lower value 0.92 | locus YBR171W, strain sec66, stronger effect = lower value 0.91 | locus YBR229C, strain ROT2, stronger effect = lower value 0.969 | locus YBR231C, strain swc5, stronger effect = lower value 0.951 | locus YBR279W, strain paf1, stronger effect = lower value 0.952 | locus YCL016C, strain dcc1, stronger effect = lower value 0.915 | locus YCL029C, strain bik1, stronger effect = lower value 0.954 | locus YCL061C, strain MRC1, stronger effect = lower value 0.943 | locus YCR088W, strain abp1, stronger effect = lower value 0.945 | locus YDL005C, strain med2, stronger effect = lower value 0.975 | locus YDL035C, strain GPR1, stronger effect = lower value 0.922 | locus YDL040C, strain nat1, stronger effect = lower value 0.966 | locus YDL074C, strain BRE1, stronger effect = lower value 0.835 | locus YDL101C, strain DUN1, stronger effect = lower value 0.969 | locus YDL134C, strain PPH21, stronger effect = lower value 0.944 | locus YDL185W, strain tfp1, stronger effect = lower value 0.94 | locus YDL192W, strain arf1, stronger effect = lower value 0.939 | locus YDR001C, strain nth1, stronger effect = lower value 0.936 | locus YDR069C, strain doa4, stronger effect = lower value 0.998 | locus YDR101C, strain arx1, stronger effect = lower value 0.931 | locus YDR150W, strain NUM1, stronger effect = lower value 0.986 | locus YDR159W, strain sac3, stronger effect = lower value 0.955 | locus YDR162C, strain NBP2, stronger effect = lower value 0.93 | locus YDR297W, strain sur2, stronger effect = lower value 0.965 | locus YDR334W, strain swr1, stronger effect = lower value 0.968 | locus YDR335W, strain msn5, stronger effect = lower value 0.96 | locus YDR388W, stronger effect = lower value 0.931 | locus YEL003W, strain gim4, stronger effect = lower value 0.94 | locus YEL037C, strain rad23, stronger effect = lower value 0.946 | locus YEL061C, strain CIN8 (second series), stronger effect = lower value 0.969 | locus YEL061C, strain CIN8, stronger effect = lower value 0.971 | locus YER016W, strain bim1, stronger effect = lower value 0.948 | locus YER110C, stronger effect = lower value 0.951 | locus YER111C, strain swi4, stronger effect = lower value 0.986 | locus YER155C, strain BEM2, stronger effect = lower value 0.963 | locus YER167W, strain BCK2, stronger effect = lower value 0.907 | locus YFR010W, strain ubp6, stronger effect = lower value 0.974 | locus YGL078C, strain dbp3, stronger effect = lower value 0.957 | locus YGL167C, strain pmr1, stronger effect = lower value 0.945 | locus YGL173C, strain kem1, stronger effect = lower value 0.926 | locus YGL227W, strain vid30, stronger effect = lower value 0.948 | locus YGL240W, strain doc1, stronger effect = lower value 0.919 | locus YGL248W, strain PDE1, stronger effect = lower value 0.938 | locus YGR078C, strain PAC10, stronger effect = lower value 0.871 | locus YHR013C, strain ard1, stronger effect = lower value 0.951 | locus YHR027C, strain rpn1, stronger effect = lower value 0.959 | locus YHR030C, strain SLT2, stronger effect = lower value 0.939 and 0.975 | locus YHR079C, strain IRE1 (second series), stronger effect = lower value 0.937 | locus YHR079C, strain IRE1, stronger effect = lower value 0.977 | locus YHR094C, strain hxt1, stronger effect = lower value 0.954 | locus YHR129C, strain ARP1, stronger effect = lower value 0.973 | locus YHR200W, strain rpn10, stronger effect = lower value 0.925 | locus YIL066C, strain RNR3, stronger effect = lower value 0.94 | locus YIL073C, strain SPO22, stronger effect = lower value 0.864 | locus YIL125W, strain kgd1, stronger effect = lower value 0.96 | locus YIR030C, strain dcg1, stronger effect = lower value 0.941 | locus YJL092W, strain hpr5, stronger effect = lower value 0.947 | locus YJL095W, strain BCK1 (second series), stronger effect = lower value 0.935 | locus YJL115W, strain asf1, stronger effect = lower value 0.984 | locus YJL134W, strain LCB3, stronger effect = lower value 0.978 | locus YJL154C, strain vps35, stronger effect = lower value 0.96 | locus YJL166W, strain qcr8, stronger effect = lower value 0.93 | locus YJL168C, strain set2, stronger effect = lower value 0.945 | locus YJL187C, strain SWE1 (second series), stronger effect = lower value 0.942 | locus YJL187C, strain SWE1, stronger effect = lower value 0.967 | locus YJR043C, strain POL32, stronger effect = lower value 0.862 | locus YJR066W, strain TOR1, stronger effect = lower value 0.955
active: locus YAL026C, strain drs2, stronger effect = lower value 0.885 | locus YBR009C, strain hhf1, stronger effect = lower value 0.907 | locus YCL011C, strain gbp2, stronger effect = lower value 0.889 | locus YCL069W, strain vba3, stronger effect = lower value 0.904 | locus YDR137W, strain rgp1, stronger effect = lower value 0.687 | locus YDR195W, strain ref2 1.23 [resistant] | locus YDR318W, strain mcm21, stronger effect = lower value 0.895 | locus YDR392W, strain spt3, stronger effect = lower value 0.599 | locus YDR502C, strain sam2, stronger effect = lower value 0.888 | locus YER015W, strain faa2, stronger effect = lower value 0.922 | locus YER155C, strain BEM2 (second series), stronger effect = lower value 0.696 | locus YGL086W, strain mad1, stronger effect = lower value 0.923 | locus YGL253W, strain hxk2, stronger effect = lower value 0.873 | locus YGR135W, strain pre9, stronger effect = lower value 0.886 | locus YGR229C, strain SMI1, stronger effect = lower value 0.732 | locus YGR252W, strain gcn5, stronger effect = lower value 0.732 | locus YHR142W, strain chs7, stronger effect = lower value 0.857 | locus YJL129C, strain trk1, stronger effect = lower value 0.855 | locus YJL164C, strain tpk1, stronger effect = lower value 0.904
0.779 (active) and 0.987 (inactive): locus YJL095W, strain BCK1, stronger effect = lower value
